The record followed here is PubChem BioAssay (NCATS).

Inconclusive results are not listed. Activity calls are given as the source filed them. The call rests on the fitted dose curve; in most records, active means well fitted inhibition curve with a large enough effect; inconclusive means small, poorly fitted or top-dose-only effect; inactive means flat fitted curve, though single readings scatter.

In the experiment the test system is Zika virus NS2B-NS3 protease. Description: Primary screen GU AMC qHTS for Zika virus inhibitors (AID 1347154).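 Further: 0% = no-inhibitor control and -100% = no-enzyme control; nearly all actives have a fitted effect of over 70% in size.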 The settings on record: Zika NS2B-NS3 unlinked protease, AMC fluorogenic substrate; series mostly up to 54.1 µM; activity change, negative = inhibition: at the top concentration. In a few lines: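 Unlinked Zika NS2B hydrophilic domain/NS3 protease domain noncovalent complex (25 nM final) in 10 mM Tris-HCl pH 8.0, 0.01% Tween 20, with AMC peptide substrate. Fluorescence (ex 340, em 450 nm) change over 15 min, room temperature; percent inhibition fitted to 4-parameter Hill equation.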
A general note: In qHTS, concentration-response curves come from the screen itself.
With `CCCOC(C(=O)OC1CCN(C)CC1)(c1ccccc1)c1ccccc1`, the “activity change, negative = inhibition” value is 2.43% (inactive).

On to `CCC(=O)c1c(O)cc(O)cc1O`, for which the “activity change, negative = inhibition” value is -6.67% (inactive).

On to `COc1ccc(C2C(=O)c3ccccc3C2=O)cc1`, for which the “activity change, negative = inhibition” value was -2.3% (inactive).

For `CC(C)N=C(N)/N=C(\N)Nc1ccc(Cl)cc1`, the “activity change, negative = inhibition” value is 5.95% (inactive).

With `CCN(CC)C(=O)N1CCN(C)CC1`, the “activity change, negative = inhibition” value was 0.673% (inactive).

Turning to `O=c1[nH]c(=O)n([C@H]2C[C@H](O)[C@@H](CO)O2)cc1C(F)(F)F`, the “activity change, negative = inhibition” value was 4.55% (inactive).

For the compound `c1ccc(CNCCNCc2ccccc2)cc1`, the “activity change, negative = inhibition” value is -3.77% (inactive).

Regarding `COc1ccc(CCN2CCC(Nc3nc4ccccc4n3Cc3ccc(F)cc3)CC2)cc1`, the “activity change, negative = inhibition” value was -5.8% (inactive).

Turning to `C[C@]12C=CC(=O)C=C1[C@@H](F)C[C@@H]1[C@@H]2[C@@H](O)C[C@@]2(C)[C@H]1CC[C@]2(O)C(=O)CO`, the “activity change, negative = inhibition” value was -3.02% (inactive).

Take `NCCc1ccn[nH]1`: the “activity change, negative = inhibition” value is 0.908% (inactive).

For `Cc1c(C)n(Cc2ccccc2)c2ccc(C(=O)OCCN(C)C)cc12`, the “activity change, negative = inhibition” value was -14.8% (inactive).

As for `Cc1c(C(N)=O)cc([N+](=O)[O-])cc1[N+](=O)[O-]`, the “activity change, negative = inhibition” value was 0.385% (inactive).

As to `Cc1ccnc(NS(=O)(=O)c2ccc(N)cc2)n1`, the “activity change, negative = inhibition” value was -3.28% (inactive).

With `CCCCCCCCCCCCCCCCOP(=O)([O-])OCC[N+](C)(C)C`, the “activity change, negative = inhibition” value is -14.3% (inactive).

Take `NC[C@H]1O[C@H](O[C@H]2[C@H](O)[C@@H](O[C@H]3O[C@H](CO)[C@@H](O)[C@H](N)[C@H]3O)[C@H](N)C[C@@H]2N)[C@H](N)[C@@H](O)[C@@H]1O`: the “activity change, negative = inhibition” value is 4.48% [at 25.8 µM] (inactive).

On to `CN1CCC(=C2c3ccccc3Sc3ccccc32)CC1`, for which the “activity change, negative = inhibition” value was -2.58% (inactive).

On to `CC(Cc1ccccc1)(NC(=O)CN)c1ccccc1` (stereo unspecified), for which the Potency entry was “inactive”.

Take `CC(=O)OCC(=O)[C@@]12N=C(C)O[C@@H]1C[C@H]1[C@@H]3CCC4=CC(=O)C=C[C@]4(C)[C@H]3[C@@H](O)C[C@@]12C`: the “activity change, negative = inhibition” value is -1.52% (inactive).

With `O=S1(=O)c2cccc3cccc(c23)N1CCCN1CCN(c2ccc(F)cc2)CC1`, the Potency result was “inactive”.

On to `CN1C(CCl)Nc2cc(Cl)c(S(N)(=O)=O)cc2S1(=O)=O` (stereo unspecified), for which the “activity change, negative = inhibition” value is 3.59% (inactive).

Regarding `COc1c2occc2c(OC)c2c(=O)cc(C)oc12`, the “activity change, negative = inhibition” value is -5.18% (inactive).
